The campaign covered roughly 48,000 compounds. About 13,000 (27%) showed an effect of 50% or more. This is one part of the list.
Each molecule was assayed on Wolbachia pipientis (assay: Anti-Wolbachia Cell-Based Screen). Conditions: 5 µM.
Assay type: functional
Set-up: scale not given: in the data most compounds retested in dose-response had high values

Structure (SMILES) | Percent Effect
CCc1cccc(NS(=O)(=O)c2cc(C)c(C(=O)O)s2)c1 | -4.966%
CC(C)CNC(=O)CCN1C(=O)CCc2cc(F)ccc21 | -21.96%
O=C(c1cncc(Br)c1)N1CCCc2c(F)cc(F)cc21 | -4.9%
Cc1cc(NC(=O)N2CCN(C)CC2C)n(CCC#N)n1 (configuration not stated) | -16.44%
Cn1c(=O)c2sccc2n(Cc2ccccc2)c1=O | -1.761%
COc1cccc(CNC2CCc3ccc(C)cc32)n1 (configuration not stated) | 12.65%
CC(=O)NCc1noc2c1CN(Cc1cccs1)CC2 | -5.877%
CCCn1[nH]cc/c1=N\C(=O)CN1CCc2c(nc(C(C)C)n2C)C1 | -3.864%
CC(=O)N[C@@H]1C[C@H](Cc2ccccc2)O[C@H](c2ccc(C(=O)O)cc2)C1 | -2.466%
CS(=O)(=O)N1CCN(CC(O)COc2ccc(Cl)cc2)CC1 (configuration not stated) | 153.2%
CC(NC(=O)Nc1ccccc1CN1CCOCC1)c1nccs1 (configuration not stated) | 15.83%
CC(C)N1CCCC(CNC(=O)Cc2csc(-c3cccnc3)n2)C1 (configuration not stated) | 3.537%
OC1CCN(c2ccccc2NCc2nc(-c3cccs3)no2)CC1 | 8.395%
CN(C)C(=O)N1CCN(Cc2ccccc2)[C@@H]2CS(=O)(=O)C[C@@H]21 | -15.23%
CNC(=O)[C@@]12CCC3(CCN(S(C)(=O)=O)CC3)[C@@H]1CN(S(C)(=O)=O)C2 | 14.17%
O=C(Cc1cccs1)N1CCC2(CC1)COCCN2CC1CC1.O=C(O)C(F)(F)F | -7.1%
CCOc1ccc(CCCC(=O)N2CCC(c3nnn[nH]3)CC2)cc1C | 92.44%
CN(C)CC1CN(Cc2ccsc2)Cc2nccn2C1.O=C(O)C(F)(F)F.O=C(O)C(F)(F)F (configuration not stated) | -11.98%
CCN(CC)Cc1nc2c(o1)CN(C(=O)c1ccncc1F)C2 | 11.31%
Cc1nccn1CC1CCCN(C(=O)c2cnn(C)c2)C1 (configuration not stated) | 93.77%
CNS(=O)(=O)c1cccc(CNC(=O)c2cc(C)no2)c1 | 131.9%
CCOC(=O)C1(CCOC)CCCN(Cc2nccn2CC)C1 (configuration not stated) | -2.653%
Cc1cc(C)n(CC2CCCN2Cc2cscn2)n1 (configuration not stated) | -19.73%
O=C(CCc1ccccn1)NC1CCCN(C2Cc3ccccc3C2)C1 (configuration not stated) | 4.048%
Cc1csc([C@H]2C[C@@H]3CCN(Cc4cnn(C)c4)C[C@H]3O2)n1 | 5.32%
CN(C)CC1(O)CCCN(C(=O)Cn2ccc3ccccc32)CC1 (configuration not stated) | -35.57%

Structure (SMILES) | Percent Effect
Cc1csc(N2CCN(C(=O)CCNc3ncccn3)CC2)n1 | -3.8%
Cc1nc2ccnn2c(C)c1CCC(=O)N1CCN(C2CC2)CC1 | 0.559%
Cc1nnc(CN(Cc2ccc(Cl)c(Cl)c2)C(C)C)o1 | 6.742%
Cc1nc(NC(=O)COCC2CC2)ccc1Br | -7.033%
Cc1ccccc1C(=O)NC1CCN(c2cnn(C)c2)C1=O (configuration not stated) | -0.04337%
O=S(=O)(N1CCCCC1)N1CCC(Oc2cnccn2)CC1 | 106.7%
Cc1cccc(C2CCCN2C(=O)CCS(C)(=O)=O)c1C (configuration not stated) | -5.02%
N#Cc1ccccc1OCCN1CCn2c(nnc2C2CC2)C1 | -2.907%
CC(C)N1CCCC2(CCN(C(=O)CCCn3cccn3)C2)C1=O (configuration not stated) | -14.27%
COc1ccc(C2(c3nc(-c4cccnc4)no3)CCOCC2)cc1 | -4.756%
COC(=O)C(NC(=O)CCOC(C)C)c1cc(F)ccc1F (configuration not stated) | 85.02%
Cl.O=C(NC1CCCC1)c1cc(C2CCCNC2)n[nH]1 (configuration not stated) | 150.1%
CN1CC[C@]2(CN(CC3CCOC3)C[C@H]2c2ccccc2)C1=O.O=C(O)C(F)(F)F (some centres not stated) | 100.2%
CC[C@@]1(O)CCN(C(=O)c2cccc3cc(C)oc23)C[C@H]1O | 10.55%
Cc1cccc(N2CC3(CCN(S(=O)(=O)C4CC4)C3)C2)n1.O=C(O)C(F)(F)F | 2.181%
OCCOc1ccc(NCc2cccc3cccnc23)cn1 | -13.71%
CN(Cc1ccccc1-n1cccn1)c1nc(N)nc2c1CCNCC2 | 7.066%
CN1[C@H](Cn2cccn2)C[C@@H]2CN(Cc3cccs3)CC[C@@H]21.O=C(O)C(F)(F)F.O=C(O)C(F)(F)F.O=C(O)C(F)(F)F | 118%
CC(C)c1ncc2c(n1)CN(CC1CCCCO1)CC2 (configuration not stated) | -13.54%
Cc1ccc(NC(=O)C(C)N2CCCN(c3nccs3)CC2)c(C)c1 (configuration not stated) | -5.233%
O=C(c1ccco1)N1CCc2c(nc(-c3ccncc3)[nH]c2=O)C1 | 13.85%
Cc1nc2[nH]cnc(NCCN3CCOCC3)c-2n1 | 110.5%
Cc1cncc(C(=O)N2C[C@@H](C(=O)O)[C@H](C(C)C)C2)c1 | 102.6%
CC(C)(C)c1nnc(CSc2ccccn2)o1 | 4.822%
CN(CC(=O)NCCc1ccccn1)C(=O)c1cccs1 | 94.6%
CC(C)NC(=O)N1CCC2(CC1)C(=O)NCCN2Cc1ccccc1.O=C(O)C(F)(F)F | -27.1%
